KCNQ2 block = blocks the rat KCNQ2 potassium channel; B-score at 10 µM; CHO-K1 KCNQ2, FluxOR thallium flux, 20 min; stronger effect = lower value; hit rate 1.1% among 310,000; AID 2156; O88943;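 active = fluorescence ratio B-score at most minus 3 library SDs, with starting brightness B-score within 2 library SDs, cut at about -5.5 in these data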
KCNQ2 pot = KCNQ2 (rat) channel potentiation | CHO-K1 KCNQ2, FluxOR thallium flux fluorescence; stronger effect = higher value | AID 2239 | B-score at 10 µM | O88943 | hit rate 0.54% among 310,000;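 active = fluorescence ratio B-score at least 3 SD of library B-scores, with initial fluorescence B-score within 3 of them, cut at about 5.3 in these data; same plate scores as AID 2156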;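 also: B-score of peak minus minimum over baseline fluorescence ratio after K+ and Tl+ stimulus; positive B-score means potentiation of KCNQ2 with more thallium influx and brighter signal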
Kir21 conf inh = confirmation of mouse Kir2.1 potassium channel inhibitors | AID 2032 | Kir2.1-expressing cells, FluxOR thallium flux fluorescence; stronger effect = lower value | hit rate 41% among 2,300 | shares compounds with KCNQ2 pot | Tl flux remaining, % of negative control (stronger effect = lower value), % at 10 µM;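 active = Primary-screen hit whose thallium flux fell at least 3 control SD below untreated wells in both duplicates, with normal baseline fluorescence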
HEK293 Tl flux = alters thallium flux in parental HEK293 cells, Kir2.1 counter-screen | FluxOR signal as % of negative control (100 = no effect), % at 10 µM | hit rate 19% among 2,300 | shares compounds with KCNQ2 pot | FluxOR thallium flux fluorescence; 0% = unstimulated blank wells;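 active = dye signal at least 3 control SD above or below untreated wells in both duplicates, raw fluorescence within 3, either direction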;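 also: percent is based on the flux ratio of peak minus minimum fluorescence over baseline F0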
CHO-K1 Tl ctr = parental CHO-K1 activity in KCNQ2 potentiator counter-screen; shares compounds with KCNQ2 pot; parental CHO-K1 cells, FluxOR thallium flux fluorescence; zero = vehicle mean+3SD, 100% = vehicle-minus-blank window; activity increase over 3SD of controls, % at 10 µM; hit rate 43% among 1,200; AID 2282;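 active = signal rise of at least 3 SD above the untreated control mean, in both duplicate wells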;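 also: counter screen of KCNQ2 potentiator hits so any rise reflects channel-independent effects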
KCNQ1 pot spec = human KCNQ1 counter-target activity of KCNQ2 potentiators | shares compounds with KCNQ2 pot | CHO KCNQ1 stable, FluxOR thallium flux fluorescence; beyond 3SD, as % of vehicle-control signal | activation over 3SD threshold, % at 10 µM | hit rate 28% among 1,200;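 active = fluorescence ratio rise of at least 3 SD of vehicle wells above their mean, in both replicate wells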
KCNQ2 pot conf = rat KCNQ2 channel potentiator confirmation | CHO-KCNQ2 cells, FluxOR thallium flux fluorescence | hit rate 68% among 1,200 | potentiation, less the hit threshold, % at 10 µM | AID 2287 | shares compounds with KCNQ2 pot;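 active = fluorescence ratio rising 3 SD or more over the vehicle control mean in both replicates, plus primary screen hit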;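 also: peak minus minimum thallium fluorescence divided by baseline after K/Tl stimulus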
Kir2-1 sel = selectivity of KCNQ2 potentiators: effect on mouse Kir2.1; shares compounds with KCNQ2 pot; HEK293 Kir2.1, FluxOR thallium flux fluorescence; activity over 3SD threshold, % at 10 µM; hit rate 2% among 1,200; AID 2345;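 active = fluorescence ratio rise of at least 3 SD above the vehicle-control mean, seen in both replicates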
KCNQ2 W236L pot = KCNQ2 potentiators acting on retigabine-insensitive rat KCNQ2 W236L mutant. shares compounds with KCNQ2 pot. CHO KCNQ2-W236L, automated patch clamp current. current increase over 3SD of negative controls (%), stronger effect = higher value, % at 25 µM. hit rate 10% among 940. AID 2558;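 active = current increase at least 3 SD of the untreated controls above them in both duplicate recordings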
Target sequence (O88943 whole entry W236L, looked up): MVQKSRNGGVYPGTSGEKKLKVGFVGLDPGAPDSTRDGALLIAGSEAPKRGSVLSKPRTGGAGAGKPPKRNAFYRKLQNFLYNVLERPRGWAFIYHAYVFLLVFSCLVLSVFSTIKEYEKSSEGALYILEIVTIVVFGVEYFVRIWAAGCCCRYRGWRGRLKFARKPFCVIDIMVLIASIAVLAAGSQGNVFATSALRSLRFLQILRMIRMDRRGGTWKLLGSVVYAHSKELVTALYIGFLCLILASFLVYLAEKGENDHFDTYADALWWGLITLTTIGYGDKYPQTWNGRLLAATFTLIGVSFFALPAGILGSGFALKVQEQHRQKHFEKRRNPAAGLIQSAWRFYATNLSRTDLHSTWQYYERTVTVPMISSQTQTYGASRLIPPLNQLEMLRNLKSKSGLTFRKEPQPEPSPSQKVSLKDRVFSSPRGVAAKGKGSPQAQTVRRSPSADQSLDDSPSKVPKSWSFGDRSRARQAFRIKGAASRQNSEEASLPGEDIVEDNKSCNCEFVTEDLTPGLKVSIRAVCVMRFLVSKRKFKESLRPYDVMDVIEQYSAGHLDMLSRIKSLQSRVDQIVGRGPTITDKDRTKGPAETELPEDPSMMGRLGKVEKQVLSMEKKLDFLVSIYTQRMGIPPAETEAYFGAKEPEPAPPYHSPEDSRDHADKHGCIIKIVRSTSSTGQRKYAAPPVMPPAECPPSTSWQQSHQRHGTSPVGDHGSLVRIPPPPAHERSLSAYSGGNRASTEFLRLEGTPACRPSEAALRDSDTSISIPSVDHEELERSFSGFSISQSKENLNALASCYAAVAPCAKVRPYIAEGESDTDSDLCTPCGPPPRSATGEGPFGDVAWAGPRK
Hits are given with their value; . = inactive; / = no result given. Sampled rows, rich in hits. Any-hit rate of the full collection: about 1.6%.

SMILES | KCNQ2 block | KCNQ2 pot | Kir21 conf inh | HEK293 Tl flux | CHO-K1 Tl ctr | KCNQ1 pot spec | KCNQ2 pot conf | Kir2-1 sel | others
CCOC(=O)c1c(-c2ccccc2)oc2ccc(O)c(CN(C)C)c12 | . | . | . | . | / | / | / | /
Cc1ccc(NC(=O)CN(C)C(=O)c2cc(S(=O)(=O)N(C)C)ccc2N2CCCC2)cc1 | . | . | / | / | / | / | / | /
CCOC(=O)c1c(-c2ccccc2)c2cc(OC)ccc2n1CCCN(C)C | . | / | 36.0% | . | / | / | / | /
c1ccc(-c2ccccc2OCCN2CCCC2)cc1 | . | / | / | / | / | / | / | /
Cc1cccnc1NC(=O)c1csnn1 | . | . | / | / | / | / | / | /
O=C(CCN1CCc2ccccc2C(c2ccccc2)C1)c1ccc2c(c1)OCCO2 (stereo not given) | . | / | / | / | / | / | / | /
Cn1cnc([N+](=O)[O-])c1NC(C)(C)C | . | . | / | / | / | / | / | /
O=C(Cc1ccc(F)cc1)Nc1cccc(-c2cn3c(n2)SCC3)c1 | . | 10 | . | . | . | . | . | .
C=CCSc1nc(C)cc2c1C(=O)OC2 | . | / | / | / | / | / | / | /
CCOC(=O)c1sc(S(C)(=O)=O)c2c1CC(C)(C)C/C2=N/O | . | . | / | / | / | / | / | /
CC1CC1C(=O)OCC(=O)Nc1cccc([N+](=O)[O-])c1 (stereo not given) | . | / | / | / | / | / | / | /
C=C(C)c1cccc(C(C)(C)NC(=O)N2CCN(c3ccc(OC)cc3)CC2)c1 | . | . | / | / | / | / | / | /
CCN(C(=O)CN1C(=O)S/C(=C\C=C\c2ccccc2)C1=O)C1CCS(=O)(=O)C1 (stereo not given) | . | / | / | / | / | / | / | /
Cc1ccc(C)c(Cn2c(C)nc3c(sc(=S)n3-c3ccccc3)c2=O)c1 | . | / | / | / | / | / | / | /
O=C(O)c1ccccc1NC(=S)NC(=O)c1sc2ccccc2c1Cl | . | . | / | / | / | / | / | /
CC(C)CCn1c(=O)c2sccc2n2c(CCCC(=O)N3CCC(N4CCCCC4)CC3)nnc12 | . | . | / | / | / | / | / | /
CCOc1ccccc1C(=O)OCC(=O)Nc1nnc(-c2ccccc2)o1 | . | 5.5 | . | 145% | 23 | . | 14 | . | KCNQ2 W236L pot=.
O=C(CNCc1ccc(F)cc1)Nc1ccccc1[N+](=O)[O-] | . | / | / | / | / | / | / | /
COC(=O)c1ccc(COc2ccccc2/C=C(\C#N)C(=O)Nc2ccc(C)cc2C)cc1 | . | / | / | / | / | / | / | /
Cc1cc(N/N=C/c2ccccc2[N+](=O)[O-])nc(-n2nc(C)cc2C)n1 | . | 5.4 | . | . | . | . | . | .
Cc1sc2nc[nH]c(=S)c2c1-c1ccccc1 | . | 12 | . | . | . | 13 | 40 | . | KCNQ2 W236L pot=.
O=C(Nc1ccc(C(=O)OC[C@@H]2CCCN3CCCC[C@H]23)cc1)c1cccc(Br)c1 | . | / | / | / | / | / | / | /
CC(=O)Oc1c(-c2ccc(Br)o2)oc2ccccc2c1=O | . | 16.2 | . | 462.0% | 114.1 | . | 62.3 | . | KCNQ2 W236L pot=.
COc1cccc(C(=O)NCc2ccco2)c1 | . | 8.9 | . | 74% | . | . | . | .
CC1(C)CC(=O)C(C(c2ccncc2)C2C(=O)CC(C)(C)CC2=O)C(=O)C1 | . | / | / | / | / | / | / | /
SMILES | KCNQ2 block | KCNQ2 pot | Kir21 conf inh | HEK293 Tl flux | CHO-K1 Tl ctr | KCNQ1 pot spec | KCNQ2 pot conf | Kir2-1 sel | others
Cc1nc2sccc2c(=O)n1N | . | . | / | / | / | / | / | /
CN(Cc1cccc(C(F)(F)F)c1)C(=O)C1CCC(=O)N(CC2CCCCC2)C1 (stereo not given) | . | / | / | / | / | / | / | /
COc1cc(C)ccc1OCCOCCN(C)Cc1ccccc1 | . | . | / | / | / | / | / | /
Cc1cc(C)c(S(=O)(=O)c2ccccc2F)c(=O)[nH]1 | . | / | / | / | / | / | / | /
O=C(COc1ccc(Br)cc1)NCCN1CCCC1 | . | / | / | / | / | / | / | /
O=C(NCCN1CCOCC1)c1ccc(Cl)cc1O | . | / | / | / | / | / | / | /
CCOc1ccc(NC(=O)CS(=O)(=O)c2cn(CC)c3ccccc23)cc1 | . | . | / | / | / | / | / | /
Cc1cc(C)n(C(=O)CNC(=O)c2cccc(F)c2)n1 | . | . | / | / | / | / | / | /
O=S(=O)(/N=C/c1c(O)ccc2ccccc12)c1cccs1 | . | 5.8 | . | . | . | . | . | .
O=[N+]([O-])C1C(c2ccccc2)=NOC1c1ccccc1O (stereo not given) | . | . | / | / | / | / | / | /
CSC(=S)N/N=C/c1ccccc1 | . | 9.3 | . | 218% | . | 9.4 | 7.4 | . | KCNQ2 W236L pot=.
CC1CCc2c(sc(NC(=O)c3ccco3)c2C(=O)O)C1 (stereo not given) | . | . | / | / | / | / | / | /
CCc1c(C)nc(SCC(=O)N2CCCCC2C)[nH]c1=O (stereo not given) | . | 5.46 | . | . | 19.5 | . | . | .
Cc1ccc(C(C2C(=O)CC(C)(C)CC2=O)C2C(=O)CC(C)(C)CC2=O)s1 | . | 5.6 | . | . | . | . | . | .
CCOC(=O)c1c(-c2ccc(C)o2)csc1NC(=S)NC(=O)N(C)C | . | 14.5 | . | 314.0% | . | . | 33.8 | . | KCNQ2 W236L pot=58.9%
CCc1cc2c3c([nH]c2cc1S(=O)(=O)N1CCC2(CC1)OCCO2)CCCC3=O | . | . | / | / | / | / | / | /
Cc1ccc(NC(=O)CSc2cccc[n+]2[O-])c([N+](=O)[O-])c1 | . | . | / | / | / | / | / | /
CC(C)CC(=O)NC(=S)Nc1nc(-c2cccc3ccccc23)cs1 | . | 8.4 | . | . | 3.5 | 9.8 | . | .
Cc1nnc(SCC(=O)Nc2cc(C(F)(F)F)ccc2N2CCOCC2)o1 | . | . | / | / | / | / | / | /
CS(=O)(=O)N(Cc1ccccc1)c1ccc(C(=O)Nc2ccc(C(N)=O)cc2)cc1 | . | / | . | . | / | / | / | /
OC(CNCC1(N2CCCCC2)CCCCC1)COc1ccc(Cl)cc1Cl (stereo not given) | . | . | 50% | 75% | / | / | / | /
O=C(CN1CCCC(O)C1)N1c2ccccc2Sc2ccc(C(F)(F)F)cc21 (stereo not given) | . | / | / | / | / | / | / | /
Cc1ccc(C(=O)NNc2cc(N3CCCC3)nc(N3CCCC3)n2)cc1 | . | 10 | . | . | 96 | . | 39 | . | KCNQ2 W236L pot=.
COc1ccc(NC(=O)CN(C)S(=O)(=O)c2ccc3c(c2)CCC(=O)N3)c(OC)c1 | . | / | / | / | / | / | / | /
Cc1ccc(Cl)cc1NC(=O)C1CC1c1ccccc1 (stereo not given) | . | 6.21 | . | . | . | . | . | . | KCNQ2 W236L pot=.
SMILES | KCNQ2 block | KCNQ2 pot | Kir21 conf inh | HEK293 Tl flux | CHO-K1 Tl ctr | KCNQ1 pot spec | KCNQ2 pot conf | Kir2-1 sel | others
O=C(O)[C@H](Cc1ccccc1)NC(=O)N1CCN(c2cccc(C(F)(F)F)c2)CC1 | . | / | / | / | / | / | / | /
CCN(CC(=O)NC(=O)NC1CCCCC1)Cc1nc2ccccc2c(=O)[nH]1 | . | 10 | . | . | 63 | 17 | 34 | . | KCNQ2 W236L pot=.
CC(C)OC(=O)CSc1nnc(C2CCCCC2)n1N | . | . | / | / | / | / | / | /
CCOc1cc(CNCCSc2nnnn2C)cc(Br)c1OCc1ccccc1F | . | . | / | / | / | / | / | /
O=C(/C=C/c1ccc(Br)cc1)c1ccco1 | . | / | / | / | / | / | / | /
O=C(Nc1cc(Cl)ccc1N1CCCCC1)c1cccs1 | . | / | / | / | / | / | / | /
Cc1ccc2nc(-c3ccccn3)cc(C(=O)N3CCN(c4ncccn4)CC3)c2c1 | . | . | / | / | / | / | / | /

Source: PubChem BioAssay (Johns Hopkins Ion Channel Center)
